A selection: hits, their analogues and other compounds. The true share with any hit is near 1.9%.
EP2 mod – modulates human prostaglandin E2 receptor EP2 signaling | P43116 | EP2-expressing cells, cAMP HTRF FRET, PGE2 co-stimulation | induction, % at 25 µM | 0.83% of 260,000 active | AID 940;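 active means compounds whose cAMP rise, as percent of the full-agonist control response, exceeds 60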;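 further: rat C6 glioma line stably carrying human EP2 under a CMV promoter; the protocol text gives 20 µM as final concentration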
S1P4 antag – antagonists of human S1P4 receptor; S1P4-expressing cells, antagonist mode, reporter read-out; inhibition, % at 4.98 µM; 0.26% of 220,000 active; AID 1510; in the data active means inhibition above about 29%
Target sequence (O95977 whole entry, looked up): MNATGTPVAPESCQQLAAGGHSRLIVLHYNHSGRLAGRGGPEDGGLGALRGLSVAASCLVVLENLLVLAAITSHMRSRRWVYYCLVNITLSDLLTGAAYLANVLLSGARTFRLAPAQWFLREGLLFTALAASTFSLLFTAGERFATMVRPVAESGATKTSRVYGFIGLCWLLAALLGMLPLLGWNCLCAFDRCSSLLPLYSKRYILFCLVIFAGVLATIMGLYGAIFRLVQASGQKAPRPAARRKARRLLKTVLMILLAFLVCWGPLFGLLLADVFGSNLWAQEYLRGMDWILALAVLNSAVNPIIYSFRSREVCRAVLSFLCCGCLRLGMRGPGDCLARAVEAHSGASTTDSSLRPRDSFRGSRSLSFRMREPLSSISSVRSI
PGE2 EP2 inh – blocks the human prostaglandin E2 receptor EP2 | P43116 | C6 glioma cells expressing human EP2, cAMP TR-FRET; cells stimulated with saturating PGE2 | inhibition, % at 25 µM | 0.52% of 260,000 active;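 active means percent inhibition above 40 after rounding to a whole number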;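 further: rat C6 glioma host cells with rolipram phosphodiesterase inhibitor present; the protocol text gives 20 µM as final concentration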
Pf gamet viab – inhibitors of late stage P. falciparum gametocyte viability | P. falciparum stage V gametocytes, ATP luminescence, 24 h | inhibition, % at 10.9 µM | 0.065% of 150,000 active;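 active means inhibition above the mean plus 3 SD of compounds within the control limits, set per campaign, cut at about 38% in these data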
S1P3 antag – antagonists of human S1P3 receptor | inhibition, % at 4.98 µM | 0.27% of 170,000 active | AID 485 | Q99500 | CHO S1P3 NFAT-BLA reporter, FRET fluorescence, antagonist mode;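 active means inhibition above the plate cutoff, the mean inhibition of test wells on that plate plus 3 SD, cut at about 28% in these data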;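 further: cells challenged with S1P at its EC80 of 0.8 µM; blue over green emission ratio from cleaved BLA substrate after 4 h stimulation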
S1P4 ag – activates the human S1P4 receptor; O95977; S1P4-expressing cell line, agonist reporter assay; activation, % at 4.98 µM; 0.35% of 220,000 active; in the data active means activation above about 11%
A number is an active result.

Results for COc1ccc(C2(O)CC3CCC(C2)N3Cc2cnc(SC)nc2)cc1 (stereo unspecified) ?
EP2 mod: inactive; PGE2 EP2 inh: inactive

Results for N=c1c(C(N)=O)cc(Cl)cn1Cc1ccccc1 ?
EP2 mod: inactive; PGE2 EP2 inh: inactive

How did COc1cccc2c1C(=O)c1c(O)c3c(c(O)c1C2=O)C[C@](O)(/C(C)=N/O)C[C@@H]3O[C@@H]1C[C@H](N)[C@@H](O)[C@H](C)O1 do in these assays?
EP2 mod: inactive; PGE2 EP2 inh: 45.9

What do the screens show for `CN1CCC(NCCO)CC1`?
EP2 mod: inactive; PGE2 EP2 inh: inactive

What do the screens show for `C[C@]12CC[C@@H](O)CC1CC[C@@H]1[C@@H]2CC[C@]2(C)C(=O)CC[C@@H]12` (stereo partly specified)?
EP2 mod: inactive; PGE2 EP2 inh: inactive

How did CCN(CCN(C)C)C(=O)Cc1c(C)nc(-c2ccccc2)nc1OC do in these assays?
EP2 mod: inactive; PGE2 EP2 inh: inactive

How did COc1ccc(C)cc1CN1C2CCC1CC(O)(c1ccccc1F)C2 (stereo unspecified) do in these assays?
EP2 mod: inactive; PGE2 EP2 inh: inactive

What do the screens show for `COc1ccc(CC2C(=O)N(c3ccccc3)C(=O)N(c3ccccc3)C2=O)c(OC)c1`?
EP2 mod: inactive; S1P4 antag: inactive; PGE2 EP2 inh: inactive; Pf gamet viab: inactive; S1P4 ag: inactive

What do the screens show for `C[C@]12CCC3C(CC[C@H]4C[C@@H](O)CC[C@]34C)C1CCC2=O` (stereo partly specified)?
EP2 mod: inactive; PGE2 EP2 inh: 41.7

What do the screens show for `CN(CCc1ccccc1)Cc1nc2ccccc2c(=O)[nH]1`?
EP2 mod: inactive; PGE2 EP2 inh: inactive

Results for CCOC(=O)c1c(C)n(Cc2ccco2)c2ccc(OC)cc12 ?
EP2 mod: 63.8; S1P4 antag: inactive; PGE2 EP2 inh: inactive; S1P3 antag: inactive; S1P4 ag: inactive

How did CC(C)[C@H]1CN(Cc2ccco2)CCN1C(=O)Cc1nn(C(C)C)c(=O)c2ccccc12 do in these assays?
EP2 mod: inactive

Results for Cn1ccnc1C1(O)CC2CCC(C1)N2CC(=O)Nc1ccc(N2CCOCC2)cc1 (stereo unspecified) ?
EP2 mod: inactive

Results for COc1ccc(CC2C(=O)NC(=O)N(c3ccccc3)C2=O)c(OC)c1 (stereo unspecified) ?
EP2 mod: inactive; S1P4 antag: inactive; PGE2 EP2 inh: inactive; Pf gamet viab: inactive; S1P3 antag: 74.4; S1P4 ag: inactive

Results for COc1cc2cc(c1Cl)N(C)C(=O)C[C@H](OC(=O)C(C)C)[C@]1(C)O[C@H]1[C@@H](C)[C@H]1C[C@](O)(NC(=O)O1)[C@@H](OC)/C=C\C=C(\C)C2 ?
EP2 mod: inactive; PGE2 EP2 inh: 52.2

How did C[N+]1(C)C2CC(OC(=O)[C@H](CO)c3ccccc3)CC1C1OC12 (stereo partly specified) do in these assays?
EP2 mod: inactive; PGE2 EP2 inh: inactive

Results for CSc1ccc2c(c1)c(CCN)c(C)n2Cc1ccccc1Cl ?
EP2 mod: inactive; PGE2 EP2 inh: 104.4

What do the screens show for `C[C@H]1CC[C@@H]2[C@@H](C)[C@H]3[C@H](C[C@H]4[C@@H]5CC=C6C[C@@H](O[C@@H]7O[C@H](CO)[C@H](O)[C@H](O[C@@H]8O[C@H](CO)[C@@H](O)[C@H](O)[C@H]8O)[C@H]7O[C@@H]7O[C@@H](C)[C@H](O)[C@@H](O)[C@H]7O)CC[C@]6(C)[C@H]5CC[C@]34C)N2C1`?
EP2 mod: inactive; S1P4 antag: inactive; PGE2 EP2 inh: 87.5; S1P3 antag: inactive; S1P4 ag: inactive

What do the screens show for `O=C1C(Cl)C(CCl)CN1c1cccc(C(F)(F)F)c1` (stereo unspecified)?
EP2 mod: inactive; PGE2 EP2 inh: inactive

What do the screens show for `CCOC(=O)C1=C(C)OC(N)=C(C#N)C12C(=O)N(Cc1ccccc1)c1ccccc12` (stereo unspecified)?
EP2 mod: inactive; PGE2 EP2 inh: inactive

How did C=C1C(=O)O[C@@H]2C[C@@H](C)[C@@H]3C=CC(=O)[C@@]3(C)[C@@H](OC(=O)CC(=O)O[C@H]3[C@@H]4C(=C)C(=O)O[C@@H]4C[C@@H](C)[C@@H]4C=CC(=O)[C@]43C)[C@H]12 do in these assays?
EP2 mod: inactive; PGE2 EP2 inh: 166.3

What do the screens show for `O=C1NC(=O)N(Cc2ccc(F)cc2)C(=O)/C1=C/c1cccs1`?
EP2 mod: inactive; S1P4 antag: inactive; PGE2 EP2 inh: 92.6; Pf gamet viab: inactive; S1P3 antag: inactive; S1P4 ag: inactive

What do the screens show for `COc1cc(O)c(C(=O)O)c(-c2cc(O)c(O)cc2C)c1`?
EP2 mod: inactive; PGE2 EP2 inh: 76.6

How did O=C(O)C(Oc1nc(=S)[nH]c(=S)[nH]1)(c1ccc(Cl)cc1)c1ccc(Cl)cc1 do in these assays?
EP2 mod: inactive; PGE2 EP2 inh: 49.7

What do the screens show for `COc1cccc(CN2CCN(C(=O)COc3ccc(Cl)cc3)CC2)c1OC`?
EP2 mod: inactive; PGE2 EP2 inh: inactive

Results for CCCN1C2CCCC1CC(NC(=O)C1CC1)C2 (stereo unspecified) ?
EP2 mod: inactive; PGE2 EP2 inh: inactive

What do the screens show for `CCCOc1c(CN2C3CCC2CC(O)(c2ccc(F)cc2)C3)cccc1OC` (stereo unspecified)?
EP2 mod: inactive; PGE2 EP2 inh: inactive

Results for COC(=O)[C@@H]1c2cc3c(c(O)c2[C@@H](O)C[C@]1(C)O)C(=O)c1c(O)cc2c(c1C3=O)O[C@H]1O[C@]2(C)[C@@H](O)[C@H](N(C)C)[C@H]1O ?
EP2 mod: inactive; PGE2 EP2 inh: 48.7

What do the screens show for `O=C1NC(=O)N(Cc2ccccc2Cl)C(=O)/C1=C/c1cccs1`?
EP2 mod: inactive; S1P4 antag: inactive; PGE2 EP2 inh: inactive; Pf gamet viab: inactive; S1P3 antag: inactive; S1P4 ag: inactive

Results for CN(C)CCN(Cc1ccc(F)cc1)C(=O)Cc1nn(C)c(=O)c2ccccc12 ?
EP2 mod: inactive; PGE2 EP2 inh: inactive

What do the screens show for `O=[As](O)(O)c1ccc(Cc2ccc([As](=O)(O)O)cc2)cc1`?
EP2 mod: inactive; PGE2 EP2 inh: 92.7

Results for CCc1nc2ccccc2c(=O)n1-c1ccccc1[N+](=O)[O-] ?
EP2 mod: inactive; S1P4 antag: inactive; PGE2 EP2 inh: 49.0; Pf gamet viab: inactive; S1P3 antag: inactive; S1P4 ag: inactive

How did C[N+]1(C)[C@@H]2CC[C@H]1CC(OC(=O)[C@@H](CO)c1ccccc1)C2 (stereo partly specified) do in these assays?
EP2 mod: inactive; PGE2 EP2 inh: 49.5

How did Nc1ccc(S(=O)(=O)c2ccc(NCN3C(=O)NC(=O)C(=O)C3=O)cc2)cc1 do in these assays?
EP2 mod: inactive; PGE2 EP2 inh: 43.6

High-throughput results (PubChem)
